Source: PubChem BioAssay (National Center for Advancing Translational Sciences (NCATS))
HepG2 tox: kills HepG2 cells in TGF-b inhibitor counter-screen. 410,000 tested, 0.76% active. HepG2 CAGA-GFP viability, ATP luminescence, 18 h. Potency, µM (titrated, usually from 46.1 µM), for the others: top-dose activity change, negative = cytotoxicity, actives largely listed as cytotoxic; further: potency means the concentration at half of the fitted maximal effect
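HepG2 CAGA-GFP cells (1000/well, DMEM with 1% FBS) received compound, then TGF-beta at 500 pg/mL final, and were incubated 18 hours at 37 degrees C. Viability was read by CellTiter-Glo luminescence. Media-only wells were set as complete cell-killing and DMSO as no toxicity.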
DT40 TDP1 CPT: growth inhibition of DT40 Tdp1-/-;hTDP1 cells with camptothecin (screen for TDP1 inhibitors). chicken DT40 Tdp1-/-;hTDP1 cells + 20 nM CPT, ATP luminescence, 48 h. Potency, µM (titrated, usually from 46.2 µM), for the others: top-dose activity change, negative = growth inhibition, most hits filed as inhibitors. 420,000 tested, 12% active. AID 686979; further: potency means the concentration at half of the fitted maximal effect; on the % scale 0 is the no-effect control and ±100 the full control effect; nearly all actives have a fitted effect of over 55% in size
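Cell growth measured by CellTiter-Glo luminescence after a minimum 48 h, 37 C compound exposure with 20 nM CPT in Tdp1-knockout DT40 cells stably expressing hTDP1, seeded 400/well; qHTS titration format.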
IL-1B inflam inh: inflammasome signaling inhibition, IL-1 beta readout | activity change, % at 57.5 µM | AID 743279 | 360,000 tested, 4.7% active | THP-1 LPS/ATP IL-1B secretion, AlphaLISA, 16 h; active compounds read low; in the data active means activity change below about -50%; inconclusive means mostly about -30% to -49%; further: on the % scale 0 is the no-effect control and ±100 the full control effect
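THP-1 cells pretreated 1 hr with compounds (up to 57.5 uM final), then stimulated with LPS (250 ng/mL final) plus ATP (1.25 mM final); secreted IL-1B measured by AlphaLISA after 16 hr, decreased signal indicating inhibition.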
TGFb SMAD3 inh: TGF-b pathway inhibition; HepG2 CAGA-GFP TGF-b/SMAD3 reporter, GFP fluorescence, 18 h; TGF-beta stimulated, 500 pg/mL final; Potency, µM (highest dose often 46.1 µM), for the others: at the highest dose activity, negative = inhibition, hits mostly inhibitors; 410,000 tested, 1.2% active; AID 588855; further: potency means the concentration at half of the fitted maximal effect; on the % scale 0 is the no-effect control and ±100 the full control effect; nearly all actives have a fitted effect of over 65% in size
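HEPG2 CAGA-GFP cells (1000/well, DMEM with 1% FBS) were pre-incubated 2 h at 37 degrees C, given compound by pin tool, then stimulated with TGF-beta at 500 pg/mL final for 18 h before per-cell GFP fluorescence imaging.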
DT40 TDP1 no CPT: qHTS for Inhibitors of human tyrosyl-DNA phosphodiesterase 1 (TDP1): qHTS in cells in absence of CPT; DT40 Tdp1-/- hTDP1 cells, no CPT, ATP luminescence, 48 h; Potency, µM (doses to about 46.2 µM), inactives show at the highest dose activity change, negative = growth inhibition, hits mostly inhibitors; 420,000 tested, 15% active; AID 686978, 2013; further: potency means the concentration at half of the fitted maximal effect; on the % scale 0 is the no-effect control and ±100 the full control effect; nearly all actives have a fitted effect of over 55% in size
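Stably hTDP1-transfected Tdp1-null chicken DT40 cells were treated with library compounds minus camptothecin and grown for at least 48 hr at 37 °C, after which cellular ATP was quantified by luminescence.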
ASM inhibitor: inhibitors of human secretory acid sphingomyelinase. P17405. placental ASM, HMU-PC fluorogenic substrate, 60 min. Potency, µM (top dose mostly 57.5 µM), without a hit: top-dose activity change, negative = inhibition, hits mostly inhibitors. 340,000 tested, 0.006% active; further: potency means the concentration at half of the fitted maximal effect
Target sequence (P17405 47-631 limits assumed): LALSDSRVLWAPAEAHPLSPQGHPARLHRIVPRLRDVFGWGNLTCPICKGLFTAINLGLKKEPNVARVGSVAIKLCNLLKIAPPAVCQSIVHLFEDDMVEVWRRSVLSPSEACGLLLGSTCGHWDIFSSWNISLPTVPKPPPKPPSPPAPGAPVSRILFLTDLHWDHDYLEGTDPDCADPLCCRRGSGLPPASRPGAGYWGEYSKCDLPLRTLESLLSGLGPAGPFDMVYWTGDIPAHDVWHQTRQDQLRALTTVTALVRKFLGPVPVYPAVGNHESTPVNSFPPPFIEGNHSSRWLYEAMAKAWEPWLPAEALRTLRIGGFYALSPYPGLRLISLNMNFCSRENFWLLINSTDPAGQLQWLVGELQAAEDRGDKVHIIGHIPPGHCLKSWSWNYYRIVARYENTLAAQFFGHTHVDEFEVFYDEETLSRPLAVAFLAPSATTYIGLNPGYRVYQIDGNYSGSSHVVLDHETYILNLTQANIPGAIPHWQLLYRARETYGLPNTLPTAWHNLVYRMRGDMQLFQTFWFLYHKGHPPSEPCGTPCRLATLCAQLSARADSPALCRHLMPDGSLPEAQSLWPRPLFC
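Fluorogenic HMU-PC substrate (9 uM final) is turned over by placental ASM in 60 min at 37 C after a 10 min compound preincubation. Reaction ended by alkaline stop (pH 10), with fluorescence read at 386/447 nm.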
Numbers without * were called inactive; u = inconclusive; x = no result given. In the library only some 19% were active in any assay of this set; here they are far more common. Unless noted, the call rests on the fitted dose curve; in most records, active means well fitted curve in the direction sought with a large enough effect; inconclusive means small, poorly fitted or top-dose-only effect, or another doubt; inactive means no such curve, though single readings can be large; an effect the other way counts as inactive or inconclusive.

SMILES	HepG2 tox	DT40 TDP1 CPT	IL-1B inflam inh	TGFb SMAD3 inh	DT40 TDP1 no CPT	ASM inhibitor
Cc1ccc2nc(C(C)(C)C)c(Cc3ccsc3)n2c1	-43%	u	19	u	18µM*	x
Cc1cc(C)c(NC(=O)Cn2nc(-c3ccccc3)nc2-c2ccccc2)c(C)c1	-5%	u	5	-18%	u	-1%
COc1ccc(-n2nc3ccc(NC(=O)c4c(OC)cccc4OC)cc3n2)cc1	-3%	16µM*	x	-1%	15µM*	x
CCc1sc(NC(=O)CCC(=O)O)nc1-c1cc2ccccc2oc1=O	34%	-3%	23	23%	-3%	-4%
Cc1sc2nc(CN(Cc3ccccc3)C(=O)NC3CCCCC3)[nH]c(=O)c2c1C	-31%	21µM*	u	u	18µM*	-16%
CCn1c(SCC(=O)Nc2cc(C)nn2-c2ccccc2)nnc1-c1cccs1	13%	6%	-5	-3%	-4%	-2%
CCC12CN3CC(CC)(CN(C1)C3c1cccc(OC)c1O)C2=O (configuration not stated)	0%	-29%	x	-2%	u	x
COc1cc(-c2oc3cc(O)ccc3c(=O)c2O)ccc1O	x	21µM*	x	x	u	x
CCOC(=O)N(C)c1c(CC)nc2c(OCc3ccccc3OC)cccn12	-4%	21µM*	21	u	16µM*	x
CCc1cccc(CC)c1NC(=O)CN1C2CCCC1CC(NC(=O)Nc1cccc(OC)c1)C2 (configuration not stated)	-35%	18µM*	u	-14%	u	0%
CCc1ccc(-c2cc(C)no2)cc1S(=O)(=O)NCCc1ccccc1	-12%	u	-13	u	18µM*	u
CCOc1ccc(OCCC(=O)N2CCN(S(=O)(=O)c3ccc(OCC)cc3)CC2)cc1	-42%	-9%	0	-5%	-18%	0%
COc1ccccc1CN(C)C(=O)c1ccc(COc2ccccc2)cc1	-9%	16µM*	-76*	u	u	-1%
CN(C)CCCOc1ccc(C(C)(C)c2ccccc2)cc1	-47%	u	u	-5%	18µM*	0%
CN(C)c1ccc(/C=C/c2cccc3cc4ccccc4nc23)cc1	14µM*	0.1µM*	x	1.6µM*	0.13µM*	x
NC(Cc1ccc(F)cc1)c1csc(Nc2cc(Oc3ccccc3)ncn2)n1 (configuration not stated)	13µM*	u	-75*	u	u	x
COCC(=O)N1CCC(Oc2ccc(C(=O)NCCc3ccncc3)cc2)CC1	-39%	14%	27	0%	-16%	2%
O=S1(=O)OC(c2ccc(O)cc2)(c2ccc(O)cc2)c2ccccc21	x	5%	x	x	0%	x
CCN(CC)S(=O)(=O)c1ccc(OC)c(NC(=O)c2cccc(C)c2[N+](=O)[O-])c1	-26%	u	u	u	-28%	-7%
